Compound activity (PubChem)
CHRM4 antagonist: blocks acetylcholine activation of human M4 receptor | CHO-hM4 cells, ACh EC80, Fluo-8 calcium fluorescence | hit rate 0.73% among 360,000 | inhibition, % at 3 µM;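 active = inhibition above its plate's cutoff, the mean inhibition of sample wells plus 3 SD, cut at about 27% in these data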;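 also: 0% = acetylcholine EC80 with DMSO and 100% = DMSO without agonist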
Target sequence (P08173 whole entry, looked up): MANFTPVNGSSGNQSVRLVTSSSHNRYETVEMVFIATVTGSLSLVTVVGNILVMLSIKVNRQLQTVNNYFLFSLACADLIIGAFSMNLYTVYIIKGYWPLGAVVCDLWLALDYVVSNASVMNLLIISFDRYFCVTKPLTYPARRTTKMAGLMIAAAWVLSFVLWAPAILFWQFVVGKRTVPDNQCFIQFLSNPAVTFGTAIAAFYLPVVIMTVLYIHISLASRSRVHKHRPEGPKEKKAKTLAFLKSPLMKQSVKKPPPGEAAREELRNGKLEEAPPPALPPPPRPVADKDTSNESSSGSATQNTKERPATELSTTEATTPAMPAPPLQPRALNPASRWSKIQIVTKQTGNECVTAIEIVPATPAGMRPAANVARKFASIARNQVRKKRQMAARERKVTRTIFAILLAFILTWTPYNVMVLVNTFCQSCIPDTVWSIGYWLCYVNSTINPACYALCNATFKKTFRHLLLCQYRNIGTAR
CHO-K1 Ca antag: nonselective inhibitor or artifact in parental CHO-K1 cells; ATP-induced calcium, Fluo-8 fluorescence; inhibition, % at 3 µM; AID 602250; hit rate 0.6% among 360,000;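 active = inhibition above a per-plate cutoff, the plate's mean sample inhibition plus 3 SD, cut at about 24% in these data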;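 also: 0% = DMSO plus EC80 ATP and 100% = DMSO alone without ATP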
M4 PAM: potentiates acetylcholine response at human M4 receptor | activation, % at 3 µM | P08173 | CHO-K1 hM4/Gqi5, Fluo-8 calcium fluorescence, ACh EC20; 0% = ACh EC20, 100% = maximal ACh | hit rate 0.4% among 360,000;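 active = activation above its plate's cutoff, the mean activation of sample wells plus 3 SD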
M1 PAM parental: M1 PAM counterscreen hit in parental CHO-K1 cells | hit rate 0.02% among 360,000 | ATP EC20, Fluo-8 calcium fluorescence; 0% at ATP EC20, 100% at ATP max | activation, % at 3 µM;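 active = activation above the run cutoff, the mean activation of all test compounds plus 3 SD, cut at about 40% in these data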;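 also: peak over basal fluorescence ratio in a 140 s read after ATP addition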
CHO-K1 Ca ag: counter-screen for M1 agonists: effect in parental CHO-K1 cells; AID 602248; Fluo-8 calcium fluorescence; scaled to maximal ATP response, vehicle zero; hit rate 0.48% among 360,000; activation, % at 3 µM; in the data active = activation above about 15%;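 also: untransfected CHO-K1 host cells lacking M1 receptor as counterscreen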
M4 ag: agonists of human muscarinic M4 receptor (CHRM4); CHO-K1 hM4/Gqi5, Fluo-8 calcium fluorescence; vehicle 0%, full acetylcholine response 100%; activation, % at 3 µM; P08173; AID 624127; hit rate 0.14% among 360,000;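 active = activation above the run mean over all test wells plus 3 SD, cut at about 32% in these data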;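 also: peak over basal fluorescence ratio per well then scaled between controls; 0% = DMSO wells and 100% = acetylcholine at EC100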
Active calls of the source: *; . = no result given. Shown are actives, neighbours in structure and some others; about 2% of the full set was active somewhere.

SMILES	CHRM4 antagonist	CHO-K1 Ca antag	M4 PAM	M1 PAM parental	CHO-K1 Ca ag	M4 ag
CCOc1ccc(N2C(=O)CC(N3CCN(c4ccc([N+](=O)[O-])cc4)CC3)C2=O)cc1 (centres undefined)	-9.6	-12.2	1.6	18.0	2.1	2.2
COc1ccc(C(=O)c2ccccc2)c(OCC(=O)N(C)C)c1	-13.7	-5.7	22.9*	23.3	0.8	1.8
CCOc1ccc(N2CC(C(=O)Nc3ccc(S(=O)(=O)N4CCCCC4)cc3)CC2=O)cc1 (centres undefined)	4.7	68.3*	-4.2	14.6	-0.3	3.9
CC(OC(=O)Cc1c[nH]c2ccccc12)C(=O)Nc1ccccc1[N+](=O)[O-] (centres undefined)	1.7	-1.0	-0.9	-2.3	1.0	2.6
O=C1NC[C@@H](CCCCN2C[C@H](Cc3ccccc3)N(Cc3ccccc3)C(=O)C2=O)N(CC2CCCCC2)C1=O	1.4	14.7	4.3	1.6	-0.8	0.4
CC1CCCCC12NC(=O)N(CC(=O)Nc1ccccc1F)C2=O (centres undefined)	0.7	-3.1	21.9*	-14.4	-0.1	0.9
CN(C)c1ccc(CNc2ncnc3sccc23)cc1	11.1	25.3*	-18.6	-16.0	10.0	10.5
Cc1nc(-c2ccccc2)nc2sc(C(=O)c3ccc(F)cc3)c(N)c12	-4.4	-0.4	-14.6	5.3	1.4	-0.2
COCCOC(=O)c1[nH]c2c(c1C)C(=O)CC(c1ccc(OC)c(OC)c1)C2 (centres undefined)	-2.1	21.6	-10.5	-0.5	1.5	9.2
CCn1c(C)c(C(C)=O)c(N2CCN(C(c3ccccc3)c3ccccc3)CC2)nc1=S	29.3*	13.8	-20.4	-16.3	5.0	10.6
CCOc1ccc(NC(=O)CCN2CCN(S(=O)(=O)c3ccc(F)cc3)CC2)cc1	1.6	-14.7	-6.3	-0.9	4.7	3.9
O=c1ccnc(SCc2ccccc2Cl)[nH]1	3.4	27.8*	0.8	-8.5	-0.1	-0.2
Cc1cc(C)nc(/N=C(\N)Nc2ccc(OCCC(C)C)cc2)n1	86.1*	52.1*	-18.6	-11.7	32.8*	105.3*
OC(CCN1CCCCC1)(c1ccccc1)c1ccccc1	100.3*	0.4	-18.3	-5.9	0.3	1.2
CC1CCN(C(=O)C2CCN(c3nnc(-n4cccc4)s3)CC2)CC1	5.2	56.8*	-7.2	6.2	0.7	2.3
O=C(Nc1ccncc1)Nc1cccc(Cl)c1	3.9	3.0	-5.7	1.6	14.1	15.1
Cc1ccc(NC(=O)CC2SC(=NC3CCCCC3)NC2=O)cc1 (centres undefined)	-8.5	-3.3	18.4*	15.8	-0.7	0.0
O=C(Nc1cccc(OC(F)(F)F)c1)C1Cc2c(-c3ccccc3Oc3ccccc3)ccnc2O1 (centres undefined)	13.8	-4.8	-5.0	-4.1	0.9	0.1
CCCC/C(O)=C1\C(=O)CC(C)(C)CC1=Nc1ccc(OC)cc1	30.5*	-14.5	-16.8	20.3	3.9	-3.0
C[C@@]12C(=O)Nc3cc(Cl)ccc3C(=O)N1[C@H]1c3cc(Cl)ccc3OC[C@@H]1[C@@H]2c1ccccc1	-9.2	-10.8	1.3	8.8	-0.4	1.1
O=C(NCc1cccs1)C1CCN(S(=O)(=O)c2cccc([N+](=O)[O-])c2)CC1	0.6	-12.2	-1.7	2.7	2.0	1.1
CN(CCN(C)C(C)(C)C)C(=O)C(c1ccccc1)c1ccccc1	90.7*	-2.0	-55.4	-10.1	0.7	1.4
COc1ccccc1C(=O)NC(=O)COC(=O)c1cccc(C)c1O	0.6	13.6	7.5	-11.1	15.1*	0.1
Cc1ccc(NC(=S)NC(=O)c2ccc(-c3ccc(Cl)cc3)o2)c(O)c1	-4.0	-10.5	10.8	17.5	0.5	0.2
Cc1ccc(-c2[nH]ncc2C(=O)c2ccc(Br)cc2)c(O)c1	7.5	-0.8	0.7	3.8	3.2	2.6
SMILES	CHRM4 antagonist	CHO-K1 Ca antag	M4 PAM	M1 PAM parental	CHO-K1 Ca ag	M4 ag
Cc1cc(C)cc(NC(=O)CN2CCCN(S(=O)(=O)c3ccc(Br)s3)CC2)c1	-4.0	-18.3	-5.1	8.1	0.8	0.8
COc1cccc(C(=O)NNC(=O)c2sccc2-n2cccc2)c1	2.8	3.8	4.2	3.5	17.7*	2.2
CCN(CC)S(=O)(=O)c1ccc(C(=O)Nc2ccc(Cc3ccncc3)cc2)cc1	8.1	16.3	-17.7	-21.4	15.4*	17.8
Oc1c(N=Nc2ccccn2)ccc2ccccc12	34.6*	11.3	-0.2	6.0	0.1	0.6
CCc1ccccc1NC(=O)CN1CCN(C(=O)CN2C(=O)NC3(CCCCC3C)C2=O)CC1 (centres undefined)	1.1	-2.0	-2.0	-14.7	0.4	0.3
O=C(CN1C(=O)COc2ccc(S(=O)(=O)N3CCCCC3)cc21)NCc1ccccc1Cl	-7.1	-6.4	-1.2	-7.5	-0.4	2.2
O=C(CCN1CCN(Cc2ccccc2)CC1)Nc1ccc(OCc2ccccc2)cc1	54.5*	23.3	-29.6	2.6	7.2	20.1
Cc1ccccc1-n1nnnc1SCC(N)=O	-3.8	-12.8	2.6	23.8	0.6	0.3
CCCc1c(-c2cccc(Br)c2)ncn1Cc1cccc(-c2ccccc2)c1	6.4	.	-14.4	.	.	3.4
CCN(CC)CCCOC(=O)C1(c2ccccc2)CCCC1	95.5*	-3.3	-21.6	1.2	0.9	1.3
CCc1nc2c(OCC(=O)c3ccc(Cl)cc3Cl)cccn2c1N(C)C(=O)c1cccs1	-2.9	-16.1	-1.9	22.4	2.2	4.3
NC(N)=N/N=C(\N=Nc1ccccc1)c1ccc(Cl)cc1	7.9	-5.5	-2.3	14.3	6.1	6.2
CCC1C(=O)N=C(SCC(=O)Nc2cccc3ccccc23)NC1=O (centres undefined)	8.7	-3.9	28.1*	8.3	-0.7	0.8
Cc1cc(Nc2ccccc2F)n2nc(C)nc2n1	-3.0	-0.9	5.8	-3.1	0.4	-0.2
O=C(/C=C/c1cc[n+](CC(=O)c2ccc3cccc4c3c2CC4)cc1)c1ccc2cccc3c2c1CC3	6.9	-4.0	-1.7	9.7	-0.1	0.5
CN(C)CCCNCCCNC(=O)c1ccccn1	3.7	0.1	3.7	13.8	0.6	0.6
COc1ccc2nc(C)cc(Sc3nc4ccccc4s3)c2c1	8.1	-0.7	-9.1	11.4	28.8*	4.0
CC(C)C[C@H](NC(=O)c1nc[nH]c1C(=O)NCCCCCNC(=O)OC(C)(C)C)C(=O)OC(C)(C)C	49.7*	-5.0	-13.7	-20.7	-0.9	4.1
COc1ccc(OC)c(NS(=O)(=O)c2ccc(NC(C)=O)cc2)c1	1.4	-4.1	3.5	20.0	1.0	2.3
CCOCCc1nnc(NC(=O)Cc2c(F)cccc2Cl)s1	-13.5	-17.5	19.2*	15.1	2.3	-0.6
CCOC(=O)c1ccccc1NC(=O)COC(=O)CSc1ccccc1	-3.5	-10.9	21.2*	16.0	0.9	0.5
COc1cccc(N2C(=NC(=O)CCc3ccccc3)SC3CS(=O)(=O)CC32)c1 (centres undefined)	0.6	-13.2	0.5	3.8	1.1	1.1
